The supplement of paper PMC13380429

Test system: Vero E6 infected with SARS-CoV-2
Assay: inhibition of SARS-CoV-2 cytopathic effect; higher = more antiviral protection, active = above 15
Conditions: 48 h

Measured: inhibition of SARS-CoV-2 cytopathic effect

C[C@H](Nc1cc2c(-c3ccc4c(c3)OCO4)noc2cn1)c1ccccc1
inactive: 1 nM 0.3% | 8.33 nM -0.01% | 100 nM -0.1% | 833.33 nM -0.91% | 10000 nM -1.26%

COCCN1CCN(Cc2ccc(-c3n[nH]c4c3C(=O)c3c(NC(=O)NN5CCOCC5)cccc3-4)cc2)CC1
inactive: 1 nM 0.81% | 8.33 nM -16.4% | 100 nM 0.61% | 833.33 nM 2.47% | 10000 nM 9%

C/C(=N\NC(=O)C(NC(=O)c1ccccc1)c1n[nH]c(=O)c2ccccc12)c1cccc(Br)c1 (stereo not given)
inactive: 1 nM -0.71% | 8.33 nM 2.21% | 100 nM 0.8% | 833.33 nM 3.15% | 10000 nM 4.46%

NCCc1c[nH]cn1 [histamine]
inactive: 1 nM -0.66% | 8.33 nM 1.36% | 100 nM 0.17% | 833.33 nM 1.23% | 10000 nM 1%

CCOc1ccc(Cc2cc([C@]34OC[C@](CO)(O3)[C@@H](O)[C@H](O)[C@H]4O)ccc2Cl)cc1 [ertugliflozin]
inactive: 1 nM -4.37% | 8.33 nM -4.65% | 100 nM -2.3% | 833.33 nM -0.17% | 10000 nM 0.59%

NS(=O)(=O)Nc1ncnc(OCCOc2ncc(Br)cn2)c1-c1ccc(Br)cc1
inactive: 1 nM -1.74% | 8.33 nM -0.97% | 100 nM -0.65% | 833.33 nM -3.11% | 10000 nM -3.32%

CC(C)NC[C@@H](O)c1ccc(O)c(O)c1 (racemic) [isoprenaline]
inactive: 1 nM 1.39% | 8.33 nM -0.18% | 100 nM -0.08% | 833.33 nM 0.77% | 10000 nM -2.47%
